# Measured values published in PubChem BioAssay.
# Values joined by “and” are separate entries in the source; they are usually repeats but may differ in a detail not shown here. Equal values may be shown once. Active and inactive are the calls of the source.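 Rule for the calls, unless noted: active = at least 20% inhibition of 6-phosphogluconate dehydrogenase activity; inactive = the rest.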 Peptide text beside a SMILES is read from it.
# Key:
# [1] = target: 6-phosphogluconate dehydrogenase, decarboxylating (Homo sapiens) (UniProt P52209); experiment: 6PGD enzyme inhibitors, primary screen, biochemical, human, recombinant enzyme, NADPH absorbance (AID 1159550); settings: recombinant 6PGD, NADPH absorbance 341 nm; at 10 µM; stronger effect = higher value
# [2] = differential killing of epithelial or mesenchymal cells, primary screen, imaging, PC-3E GFP, TEM4-18 mCherry, co-culture (AID 1345086;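 active = compounds killing one labelled cell type while sparing the other, by normalised counts and ratio limits, not self-fluorescent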;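 for all read-outs here: cells exposed to compound for 72 h before imaging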;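 for red/green cell ratio (normalised): normalised mesenchymal count divided by normalised epithelial count so high means epithelial killing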); settings: imaging cell counts, at 1 µM; for red/green cell ratio (normalised): actives lie on both sides, counts scaled to control wells, 1 = unselective
# [3] = target: Mitogen-activated protein kinase 7 (Homo sapiens) (UniProt Q13164); experiment: ERK5 transactivation activators in reporter cells, primary screen, cell-based, HTS (AID 1508626;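 active = luciferase signal above three times the same-plate solvent-only control wells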;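 note: luciferase driven by Gal4-ERK5 fusion binding five Gal4 sites before minimal TATA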); settings: HeLa Gal4-ERK5 transactivation, 18 h, at 5 µM, stronger effect = higher value
# [4] = measured here: epithelial PC-3E GFP cell survival
# [5] = measured here: mesenchymal TEM4-18 mCherry cell survival
# Sequence of Mitogen-activated protein kinase 7 (Homo sapiens) (Q13164 whole entry, looked up, the tested form may be a part): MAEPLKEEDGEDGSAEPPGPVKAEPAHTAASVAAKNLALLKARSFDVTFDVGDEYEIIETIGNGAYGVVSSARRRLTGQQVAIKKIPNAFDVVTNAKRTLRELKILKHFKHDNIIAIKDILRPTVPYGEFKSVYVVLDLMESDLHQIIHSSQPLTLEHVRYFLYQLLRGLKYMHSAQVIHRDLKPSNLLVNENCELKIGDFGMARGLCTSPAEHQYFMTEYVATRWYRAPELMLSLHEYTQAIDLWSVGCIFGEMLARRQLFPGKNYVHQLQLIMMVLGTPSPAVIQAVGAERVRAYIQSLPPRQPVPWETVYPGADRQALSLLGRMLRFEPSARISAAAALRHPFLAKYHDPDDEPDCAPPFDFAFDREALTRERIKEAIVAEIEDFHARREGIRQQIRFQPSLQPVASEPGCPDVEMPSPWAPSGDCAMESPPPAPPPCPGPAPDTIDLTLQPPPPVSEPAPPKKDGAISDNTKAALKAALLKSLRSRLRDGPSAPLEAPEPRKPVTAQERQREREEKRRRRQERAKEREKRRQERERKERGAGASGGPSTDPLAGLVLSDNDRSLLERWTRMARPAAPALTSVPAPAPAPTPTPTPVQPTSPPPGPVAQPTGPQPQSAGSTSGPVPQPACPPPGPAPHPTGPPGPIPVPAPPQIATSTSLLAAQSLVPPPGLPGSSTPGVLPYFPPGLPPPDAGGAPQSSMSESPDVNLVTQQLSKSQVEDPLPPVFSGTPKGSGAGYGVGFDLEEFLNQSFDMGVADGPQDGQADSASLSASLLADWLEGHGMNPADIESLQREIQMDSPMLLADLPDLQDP
# Sequence of 6-phosphogluconate dehydrogenase, decarboxylating (Homo sapiens) (P52209 whole entry, looked up): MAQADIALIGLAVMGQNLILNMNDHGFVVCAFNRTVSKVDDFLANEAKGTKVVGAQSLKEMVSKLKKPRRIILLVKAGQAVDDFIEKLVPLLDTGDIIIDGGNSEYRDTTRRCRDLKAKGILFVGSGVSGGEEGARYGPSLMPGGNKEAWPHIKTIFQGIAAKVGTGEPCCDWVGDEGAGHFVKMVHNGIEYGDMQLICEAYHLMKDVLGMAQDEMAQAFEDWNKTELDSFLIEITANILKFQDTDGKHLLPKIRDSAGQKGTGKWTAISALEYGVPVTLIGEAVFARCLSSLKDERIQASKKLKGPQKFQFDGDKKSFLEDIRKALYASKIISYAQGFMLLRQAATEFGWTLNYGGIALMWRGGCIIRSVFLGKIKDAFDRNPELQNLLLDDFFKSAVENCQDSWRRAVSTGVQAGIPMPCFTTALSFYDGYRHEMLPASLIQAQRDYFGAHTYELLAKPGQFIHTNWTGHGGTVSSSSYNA
Compound,inhibition [1],red/green cell ratio (normalised) [2],"normalised cell number [2, 4]","normalised cell number [2, 5]",luciferase signal [3]
COc1cc2ccc(=O)oc2c(OC)c1OC,1.65% (inactive),0.93 (inactive),0.81,0.75,16 AU (inactive)
O=C(O[C@@H]1Cc2c(O)cc(O)cc2O[C@@H]1c1ccc(O)c(O)c1)c1cc(O)c(O)c(O)c1,5.78% (inactive),0.99 (inactive),0.85,0.83,52 AU (inactive)
CC(C)[C@@H]1CC[C@@H](C)CC1=O,15.9% (inactive),0.93 (inactive),1.16,1.08,52 AU (inactive)
O=c1cc(-c2ccc(O)cc2)oc2cc(O[C@@H]3O[C@H](CO)[C@@H](O)[C@H](O)[C@H]3O[C@@H]3OC[C@](O)(CO)[C@H]3O)cc(O)c12,-39.6% (inactive),0.8 (inactive),1.3,1.03,196 AU (active)
COc1ccc(-c2c(O)c3c(OC)c4c(cc3oc2=O)OC(C)(C)C=C4)cc1,11.4% (inactive),0.9 (inactive),1.02,0.92,88 AU (inactive)
O=C(Nc1ccccc1)Nc1ccccc1,0.726% (inactive),0.79 (inactive),1.16,0.91,108 AU (inactive)
N[C@@H](C(=O)O)[C@@H](O)[C@H](O)[C@H](O)CO,9.87% (inactive),1.16 (inactive),1.02,1.18,108 AU (inactive)
Nc1ccccc1C(=O)CC(N)C(=O)O (stereo not given),-2.44% (inactive),1.23 (inactive),0.56,0.69,68 AU (inactive)
COC(=O)c1c(C)cc(O)cc1O,7.84% (inactive),1.06 (inactive),0.91,0.97,36 AU (inactive)
Cc1ccc2c(c1)CC[C@H]1CC(=O)CC[C@]21C,-2.97% (inactive),1.02 (inactive),1.12,1.14,16 AU (inactive)
COc1cc(-c2coc3cc(O[C@@H]4O[C@H](CO)[C@@H](O)[C@H](O)[C@H]4O)c(OC)c(O)c3c2=O)cc(O)c1OC,-0.763% (inactive),0.96 (inactive),0.99,0.95,68 AU (inactive)
C=C(C)[C@H]1COc2cc3oc(=O)ccc3cc2O1,5.71% (inactive),0.95 (inactive),1.17,1.11,44 AU (inactive)
COc1cc2c(cc1OC)C1(O)C(=O)c3ccc(O)c(C(=O)O)c3OC1CO2 (stereo not given),11.5% (inactive),1 (inactive),1.11,1.11,16 AU (inactive)
O=C(Oc1cc(O)cc2c1C[C@@H](OC(=O)c1cc(O)c(O)c(O)c1)[C@@H](c1cc(O)c(O)c(O)c1)O2)c1cc(O)c(O)c(O)c1,10.8% (inactive),1.04 (inactive),0.96,0.99,44 AU (inactive)
C=CC(C1=CC(=O)C(OC)=CC1=O)c1ccc(OC)cc1 (stereo not given),9.18% (inactive),0.93 (inactive),1.1,1.03,36 AU (inactive)
CCOC(=O)c1c(C)cc(O)c(C=O)c1O,-5.47% (inactive),0.95 (inactive),0.99,0.94,56 AU (inactive)
COc1ccc2c(c1)OC[C@@H](Cc1ccc(OC)c(OC)c1)[C@@H]2O,11.8% (inactive),0.93 (inactive),0.92,0.85,68 AU (inactive)
COc1cc(OC)c2c(=O)c(-c3ccc4c(c3)OCO4)coc2c1,7.77% (inactive),1.06 (inactive),1.13,1.2,92 AU (inactive)
CC(=O)O[C@@H]1CC2C(C)(C)[C@H](O)CC[C@]2(C)C2CC[C@@]3(C)[C@H](c4ccoc4)OC(=O)C4OC43[C@@]21C (stereo not given in full),-1.03% (inactive) and -1.39% (inactive),1.03 (inactive),1.03,1.06,36 AU (inactive)
COc1c2c(cc3occ(-c4ccc5c(c4)OCO5)c(=O)c13)OC(C)(C)C=C2,-0.247% (inactive),0.95 (inactive),1.19,1.14,60 AU (inactive)
CCCCCC(=O)Cc1cc(O)cc(O)c1C(=O)Oc1cc(CC(=O)CCCCC)c(C(=O)O)c(OC)c1,6.8% (inactive),1.08 (inactive),0.95,1.03,160 AU (inactive)
CC(C)=CC1C(C(=O)O)C1(C)C (stereo not given),-0.837% (inactive),1.07 (inactive),0.96,1.03,44 AU (inactive)
CC1(C)CC2C1CCC1(C)OC2(C)CCC1O (stereo not given),12.8% (inactive),1.07 (inactive),0.96,1.03,100 AU (inactive)

Compound,inhibition [1],red/green cell ratio (normalised) [2],"normalised cell number [2, 4]","normalised cell number [2, 5]",luciferase signal [3]
COc1ccc2c(c1)OC1(O)COc3cc(OC)c(OC)cc3C1=C2 (stereo not given),-7.74% (inactive),1.07 (inactive),1.01,1.09,108 AU (inactive)
CC(=O)Oc1cc(-c2coc3cc(OC(C)=O)c(OC(C)=O)c(OC(C)=O)c3c2=O)cc(OC(C)=O)c1OC(C)=O,-14.8% (inactive),0.88 (inactive),1.23,1.08,36 AU (inactive)
O=c1cc(-c2cc(O)c(O)c(O)c2)oc2cc(O)cc(O)c12,5.62% (inactive),1.14 (inactive),0.99,1.12,72 AU (inactive)
C=CC(C1=CC(=O)C(OC)=CC1=O)c1ccccc1 (stereo not given),-2.35% (inactive),1.14 (inactive),0.95,1.08,60 AU (inactive)
CCCCCC1C(=O)CCC1CC(=O)O (stereo not given),-5.33% (inactive),0.91 (inactive),0.07,0.07,56 AU (inactive)
COc1c(-c2coc3cc4c(cc3c2=O)CC(OC(C)=O)C(C)(C)O4)ccc2c1C=CC(C)(C)O2 (stereo not given),13.9% (inactive),0.78 (inactive),1.02,0.8,56 AU (inactive)
O=C(O)C1(O)C[C@@H](O)C(O)[C@H](O)C1 (stereo not given in full),5.01% (inactive),0.8 (inactive),1.27,1.02,12 AU (inactive)
CCc1ccc2c(O)c3c(cc2c1C(=O)OC)C(=O)c1c(O)ccc(O)c1C3=O,-5.67% (inactive),0.83 (inactive),1.11,0.92,44 AU (inactive)
Nc1nc2ncc(=O)[nH]c2c(=O)[nH]1,-1.84% (inactive),1.01 (inactive),1.17,1.18,56 AU (inactive)
O=c1c(O)c(-c2ccccc2)oc2ccccc12,1.99% (inactive),0.97 (inactive),1.03,1,24 AU (inactive)
O=C(CC(=O)c1ccccc1)c1ccccc1,21.3% (active),0.84 (inactive),1.16,0.97,80 AU (inactive)
COc1c(O)cc2oc3cc(O)c(CC=C(C)C)c(O)c3c(=O)c2c1CC=C(C)C,11.6% (inactive),0.81 (inactive),1.13,0.91,40 AU (inactive)
Oc1cc(O)c2c(c1)O[C@H](c1cc(O)c(O)c(O)c1)[C@H](O)C2,-13.7% (inactive),1.12 (inactive),0.76,0.85,172 AU (inactive)
CCOc1cccc(C(=O)c2ccc(O)c(O)c2O)c1,11.3% (inactive),0.95 (inactive),1.01,0.96,116 AU (inactive)
COC(=O)c1c(C)cc(OC(=O)c2c(C)cc(O)c(C=O)c2O)c(C)c1O,1.13% (inactive),0.78 (inactive),1.24,0.97,12 AU (inactive)
COc1ccc([C@H]2Oc3cc(OC)cc(OC)c3C[C@H]2O)cc1,-0.838% (inactive),0.79 (inactive),1.04,0.82,84 AU (inactive)
c1ccc2c(c1)CN1CCCC1=N2,-1.15% (inactive),1.13 (inactive),0.94,1.06,52 AU (inactive)
CC(C(=O)O)[C@H]1CCC2C3CC=C4C[C@@H](O)CC[C@]4(C)C3CC[C@@]21C (stereo not given in full),8.3% (inactive),0.91 (inactive),1.12,1.02,44 AU (inactive)
CC(=O)Oc1cc(OC(C)=O)c2c(c1)O[C@H](c1ccc(OC(C)=O)c(OC(C)=O)c1)[C@H](OC(C)=O)C2,13.2% (inactive) and -3.23% (inactive),0.86 (inactive),1.41,1.21,48 AU (inactive)
CC1=CC(=O)C(C(C)C)=CC1=O,-9.74% (inactive),0.97 (inactive),0.99,0.96,24 AU (inactive)
CC1=C(/C=C/C(C)=C/C=C/C(C)=C/C=C/C=C(C)/C=C/C=C(C)/C=C/C(=O)[C@]2(C)C[C@@H](O)CC2(C)C)C(C)(C)C[C@H](O)C1,1.92% (inactive),1.16 (inactive),0.85,0.98,20 AU (inactive)
COc1ccc2c(c1)OCC(Cc1ccc(OC)c(OC(C)=O)c1)C2=O (stereo not given),2.88% (inactive),0.86 (inactive),0.47,0.4,80 AU (inactive)
CC(C)=CCOc1cc2oc(=O)ccc2cc1O,1.28% (inactive),1.03 (inactive),1.12,1.16,36 AU (inactive)

Compound,inhibition [1],red/green cell ratio (normalised) [2],"normalised cell number [2, 4]","normalised cell number [2, 5]",luciferase signal [3]
CC(C)=CCC/C(C)=C/CC/C(C)=C/CO,1.99% (inactive),0.89 (inactive),1.03,0.91,88 AU (inactive)
Cc1cc(O)cc(=O)o1,18.1% (inactive),0.97 (inactive),1.03,1.01,52 AU (inactive)
C=C1C2CC[C@@]3(C)[C@H](c4ccoc4)OC(=O)C[C@]13O[C@H]1CC(=O)C(C)(C)[C@H](C(O)C(=O)OC)[C@@]21C (stereo not given in full),-4.16% (inactive),0.98 (inactive),0.75,0.74,28 AU (inactive)
CC1(C)C=Cc2cc3ccc(=O)oc3cc2O1,5.11% (inactive),0.99 (inactive),1.07,1.05,56 AU (inactive)
CC(=O)O[C@@H]1CC[C@@]2(C)C(C[C@@H](OC(C)=O)[C@@]3(C)C4=CC(=O)O[C@@H](c5ccoc5)[C@]4(C)CCC23)C1(C)C (stereo not given in full),-14.7% (inactive),0.98 (inactive),1.08,1.06,56 AU (inactive)
CC(=O)O[C@H]1C[C@@H](OC(C)=O)C(C)(C)C2CC(=O)[C@]3(C)C(CC[C@@]4(C)[C@H](C(=O)O)OC(=O)C5OC543)[C@]21C (stereo not given in full),1.04% (inactive),1 (inactive),0.99,0.99,120 AU (inactive)
O=C(O)C1=C[C@@H](O)[C@@H](O)[C@H](O)C1,9.48% (inactive),1.05 (inactive),0.91,0.95,88 AU (inactive)
COC(=O)[C@@]1(C)CCC[C@]2(C)c3ccc(O)c(C(C)C)c3CCC12 (stereo not given in full),-0.875% (inactive),1.1 (inactive),0.97,1.07,52 AU (inactive)
COc1ccc2c(c1)OCC(Cc1ccc(OC)c(OC)c1)C2=O (stereo not given),8.36% (inactive),0.98 (inactive),0.85,0.84,56 AU (inactive)
COc1ccc2c(c1OC)OC[C@@H](c1ccc(OC)c(OC)c1OC)C2,-2.69% (inactive),0.93 (inactive),0.93,0.86,96 AU (inactive)
C=C1CCC2C(CC2(C)C)C(=O)CCC1O (stereo not given),28.4% (active),1.02 (inactive),0.93,0.96,132 AU (inactive)
COc1ccc(C(=O)O)c(O)c1OC,17.2% (inactive),1.11 (inactive),1.01,1.12,56 AU (inactive)
COC(=O)c1c(C)c2c(c(C)c1O)OC(=O)c1c(C)c(Cl)c(O)c(Cl)c1O2,11.2% (inactive),0.9 (inactive),1.03,0.93,128 AU (inactive)
COc1ccc2c(=O)c(CC(=O)O)coc2c1,-1.05% (inactive),0.91 (inactive),0.98,0.89,60 AU (inactive)
Cc1cc(O)c(C=O)c2c1C(=O)Oc1c(C)c(O)c3c(c1O2)C(O)OC3=O (stereo not given),7.31% (inactive),0.95 (inactive),1.01,0.96,136 AU (inactive)
CC12CCC3C(CC3(C)C)C(C)(CCC1=O)O2 (stereo not given),11.8% (inactive),1.12 (inactive),0.97,1.09,60 AU (inactive)
CC(C)C[C@H](N)C(=O)N[C@@H](C)C(=O)O (H-Leu-Ala-OH),3.68% (inactive),0.74 (inactive),1.26,0.93,16 AU (inactive)
COc1cc(/C=C/C(=O)O)cc(OC)c1OC,-1.71% (inactive),0.99 (inactive),1.06,1.04,52 AU (inactive)
CC(C)=CC1C(CO)C1(C)C (stereo not given),2.26% (inactive),0.97 (inactive),0.97,0.94,68 AU (inactive)
O=c1c(-c2cc(O)c(O)c(O)c2)coc2cc(O)c(O)c(O)c12,29.2% (active),0.99 (inactive),1.01,1,220 AU (active)
C=CC(C1=CC(=O)C(OC)=CC1=O)c1ccc(O)cc1 (stereo not given),1.39% (inactive),0.91 (inactive),1.05,0.95,136 AU (inactive)
COc1c(O)cccc1O,-5.16% (inactive),0.77 (inactive),0.96,0.74,76 AU (inactive)
COc1ccc(-c2coc3c(OC)c(OC)cc(O)c3c2=O)cc1,-3.95% (inactive),1.01 (inactive),1.18,1.19,56 AU (inactive)
